Laboratory results as given in PubChem BioAssay (Tox21).
Records with an inconclusive call do not appear. Activity calls are given as the source filed them. Unless noted, the call rests on the fitted dose curve; in most records, active means well fitted curve in the direction sought with a large enough effect in the repeat runs; inconclusive means weak or mixed curves; inactive means no such curve, though single readings can be large; an effect the other way counts as inactive or inconclusive.

Columns and labels:
[1] = qHTS assay to identify small molecule antagonists of the vitamin D receptor (VDR) signaling pathway - cell viability counter screen (AID 743225); further: on the % scale 0 is the no-effect control and ±100 the full control effect; nearly all actives have a fitted effect of over 50% in size
Summary of the method: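 VDR-bla HEK 293T cells, 4 h pre-incubation at 37C, then compound plus 1-alpha,25-dihydroxyvitamin D3 (3 nM final) for 16 h. After the beta-lactamase FRET read, CellTiter-Glo was added to the same wells; luminescence after 30 min at room temperature.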

[2] = qHTS assay to identify small molecule agonists of the NFkB signaling pathway (AID 1159509; active means well fitted curve in the direction sought with a large enough effect in the signal ratio in the repeat runs, not every such curve was filed as active; the % refers to the signal ratio; further: series mostly up to about 61 µM; on the % scale 0 is the no-effect control and ±100 the full control effect)
Summary of the method: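 Pathway activation was measured in ME-180 cells stably expressing beta-lactamase under NF-kB response element control. Substrate cleavage was read as the 460/530 nm emission shift after 5 hr compound incubation.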

[3] = qHTS assay to identify small molecule agonists of the NFkB signaling pathway - cell viability counter screen (AID 1159515; calls by dose curve; further: series mostly up to about 61 µM; on the % scale 0 is the no-effect control and ±100 the full control effect; nearly all actives have a fitted effect of over 55% in size)
Summary of the method: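 ME-180 NFkB-bla cells, 2,000/well; overnight attach; compound 5 hr, 37 C/5% CO2; LiveBLAzer substrate 1.5 hr RT; then CellTiter-Glo in same wells, 30 min RT, luminescence read.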

[4] = qHTS assay to identify small molecule agonists of the endoplasmic reticulum stress response signaling pathway (AID 1159516; active means well fitted activation curve with a large enough effect in the signal ratio in the repeat runs, not every such curve was filed as active; the % refers to the signal ratio; further: on the % scale 0 is the no-effect control and ±100 the full control effect)
Summary of the method: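 HeLa ESRE-bla reporter line; cpd 5 h, 37 C/5% CO2; LiveBLAzer B/G FRET substrate 2 h RT; ex 405, em 460/530 nm.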

[5] = qHTS assay to identify small molecule antagonists of the retinoid-related orphan receptor gamma (ROR-gamma) signaling pathway - cell viability counter screen (AID 1159520); further: on the % scale 0 is the no-effect control and ±100 the full control effect; nearly all actives have a fitted effect of over 50% in size
Summary of the method: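 Tet-on ROR gamma CHO cells were given compounds for 2 hr, then doxycycline hyclate at 1 uM final, and incubated 16 hr at 37 C. Viability was measured as ATP content by CellTiter-Glo luminescence.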

[6] = target: Nuclear receptor ROR-gamma (Homo sapiens) (UniProt P51449); experiment: qHTS assay to identify small molecule antagonists of the retinoid-related orphan receptor gamma (ROR-gamma) signaling pathway (AID 1159521;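 further: CHO cells with doxycycline inducible ROR-gamma driving an RORE luciferase reporter; top concentration of the series differs between compounds; on the % scale 0 is the no-effect control and ±100 the full control effect; nearly all actives have a fitted effect of over 50% in size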)
Summary of the method: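 Tet-on RORγ CHO cells carrying a ROR response element–luciferase reporter were pretreated with compounds for 2 h, then induced with 1 uM (final) doxycycline hyclate for 16 h at 37 C. Antagonism was read as decreased ONE-Glo luminescence.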

[7] = qHTS assay to identify small molecule agonists of the AP-1 signaling pathway - cell viability counter screen (AID 1159525; calls by dose curve; further: nearly all actives have a fitted effect of over 55% in size)
Summary of the method: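 Same-well cytotoxicity counter screen of the Tox21 10K library in ME-180 cells. The readout is ATP-dependent luminescence after 5 h compound treatment. Data are normalised to DMSO and tetra n-octyl ammonium bromide controls.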

[8] = qHTS assay to identify small molecule agonists of the AP-1 signaling pathway (AID 1159526; calls by dose curve; further: on the % scale 0 is the no-effect control and ±100 the full control effect)
[9] = target: Retinoic acid receptor RXR-alpha (Homo sapiens) (UniProt P19793); experiment: qHTS assay to identify small molecule agonists of the RXR signaling pathway (AID 1159527; calls by dose curve; further: on the % scale 0 is the no-effect control and ±100 the full control effect; nearly all actives have a fitted effect of over 35% in size)
Summary of the method: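 GeneBLAzer RXR-alpha-UAS-bla HEK 293T cells in medium with 2% charcoal-stripped FBS, pre-incubated 5 hr at 37 C, then exposed to compounds 16 hr. Beta-lactamase reporter read by FRET substrate, 2 hr room temperature, 460/530 nm emission.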

[10] = qHTS assay to identify small molecule agonists of the RXR signaling pathway - cell viability counter screen (AID 1159529); further: series mostly up to about 77 µM; on the % scale 0 is the no-effect control and ±100 the full control effect; nearly all actives have a fitted effect of over 50% in size
Summary of the method: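 RXR-alpha-UAS-bla HEK 293T cells in medium with 2% charcoal-stripped FBS were preincubated 5 hr, then exposed to compounds for 16 hr at 37 C. Viability was read as CellTiter-Glo luminescence after 30 min at room temperature.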

[11] = qHTS assay to identify small molecule antagonists of the retinoid acid receptor (RAR) signaling pathway - cell viability counter screen (AID 1159551); further: on the % scale 0 is the no-effect control and ±100 the full control effect; nearly all actives have a fitted effect of over 35% in size
Summary of the method: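 C3RL4 RARE-luciferase line; cpds + retinol 1 uM final, 6 h, 37 C/5% CO2; CellTiter-Glo ATP luminescence, 30 min RT.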

[12] = qHTS assay to identify small molecule antagonists of the retinoic acid receptor (RAR) signaling pathway (AID 1159552)
Summary of the method: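 RARE-luc C3RL4 cells; cpds + 1 uM (final) retinol, 6 hr, 37 C/5% CO2; luciferase reagent, 30 min RT, luminescence readout. Inhibitors of retinol-driven signal scored.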

[13] = qHTS assay to identify small molecule antagonists of the estrogen related receptor (ERR) signaling pathway from Tox21 library - cell viability counter screen (AID 1224834); further: on the % scale 0 is the no-effect control and ±100 the full control effect; nearly all actives have a fitted effect of over 30% in size
Summary of the method: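 Multiplexed viability counter screen in ERR cells: 17.5 h compound exposure at 37 C, CellTiter-Fluor added, 30 min at 37 C/5% CO2, fluorescence read.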

[14] = qHTS assay to identify small molecule agonists of the retinoic acid receptor (RAR) signaling pathway (AID 1159553); further: on the % scale 0 is the no-effect control and ±100 the full control effect
Summary of the method: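 RARE-luc C3RL4 cells; overnight attachment 37 C/5% CO2; compound (DMSO) 6 hr; luciferase reagent, 30 min RT; luminescence read-out.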

Retinoic acid receptor RXR-alpha (Homo sapiens), sequence (P19793 whole entry, looked up): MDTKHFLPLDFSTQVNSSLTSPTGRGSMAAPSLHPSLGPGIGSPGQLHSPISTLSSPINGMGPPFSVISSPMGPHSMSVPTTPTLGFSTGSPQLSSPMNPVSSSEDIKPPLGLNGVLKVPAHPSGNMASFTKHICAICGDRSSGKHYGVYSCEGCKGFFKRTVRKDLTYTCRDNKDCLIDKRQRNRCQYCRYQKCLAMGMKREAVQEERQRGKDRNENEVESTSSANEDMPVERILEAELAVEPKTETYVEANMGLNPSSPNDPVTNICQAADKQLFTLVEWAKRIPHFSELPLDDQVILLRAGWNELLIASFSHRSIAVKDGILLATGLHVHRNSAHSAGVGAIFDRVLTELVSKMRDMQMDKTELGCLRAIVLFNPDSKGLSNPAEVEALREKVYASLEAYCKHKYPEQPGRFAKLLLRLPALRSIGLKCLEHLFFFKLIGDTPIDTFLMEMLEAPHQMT

CC[C@H]1OC(=O)[C@H](C)[C@@H](O[C@H]2C[C@@](C)(OC)[C@@H](O)[C@H](C)O2)[C@H](C)[C@@H](O[C@@H]2O[C@H](C)C[C@H](N(C)C)[C@H]2O)[C@](C)(O)C[C@@H](C)C(=O)[C@H](C)[C@@H](O)[C@]1(C)O
inactive: Potency [1] | outcome [2] | Potency [3] | Potency [4] | Potency [5] | Potency [6] | Potency [7] | outcome [8] | Potency [9] | Potency [10] | Potency [11] | Potency [12] | Potency [13]

O=C(O)CCS
inactive: Potency [1] | outcome [2] | Potency [3] | Potency [4] | Potency [5] | Potency [6] | Potency [7] | outcome [8] | Potency [9] | Potency [10] | Potency [11] | Potency [12] | Potency [14] | Potency [13]

Nc1ccc(F)cc1
inactive: Potency [1] | outcome [2] | Potency [3] | Potency [4] | Potency [5] | Potency [6] | Potency [7] | outcome [8] | Potency [9] | Potency [10] | Potency [11] | Potency [14] | Potency [13]

Cc1ccc(Cl)cc1N
inactive: Potency [1] | outcome [2] | Potency [3] | Potency [4] | Potency [5] | Potency [6] | Potency [7] | outcome [8] | Potency [9] | Potency [10] | Potency [11] | Potency [12] | Potency [14] | Potency [13]

O=S(=O)(Cl)c1c(Cl)cccc1Cl
inactive: Potency [1] | outcome [2] | Potency [3] | Potency [4] | Potency [5] | Potency [6] | Potency [7] | outcome [8] | Potency [9] | Potency [10] | Potency [11] | Potency [12] | Potency [14] | Potency [13]

O=C(O)CCC(=O)OC[C@@H](NC(=O)C(Cl)Cl)[C@H](O)c1ccc([N+](=O)[O-])cc1
inactive: Potency [1] | outcome [2] | Potency [3] | Potency [4] | Potency [5] | Potency [6] | Potency [7] | outcome [8] | Potency [9] | Potency [10] | Potency [11] | Potency [12] | Potency [14] | Potency [13]

O=C(NC(Cc1cc(=O)[nH]c2ccccc12)C(=O)O)c1ccc(Cl)cc1 (centres undefined)
inactive: Potency [1] | outcome [2] | Potency [3] | Potency [4] | Potency [5] | Potency [6] | Potency [7] | outcome [8] | Potency [9] | Potency [10] | Potency [11] | Potency [12] | Potency [14]

C=CCOC(=O)COCCC(C)C
inactive: Potency [1] | outcome [2] | Potency [3] | Potency [4] | Potency [5] | Potency [6] | Potency [7] | outcome [8] | Potency [9] | Potency [10] | Potency [11] | Potency [14] | Potency [13]

COC(OC)OC
inactive: Potency [1] | outcome [2] | Potency [3] | Potency [4] | Potency [5] | Potency [6] | Potency [7] | outcome [8] | Potency [9] | Potency [10] | Potency [11] | Potency [12] | Potency [14] | Potency [13]

O=C(O)CO
inactive: Potency [1] | outcome [2] | Potency [3] | Potency [4] | Potency [5] | Potency [6] | Potency [7] | outcome [8] | Potency [9] | Potency [10] | Potency [11] | Potency [12] | Potency [14] | Potency [13]

CCC(C)(C)C(=O)O
inactive: Potency [1] | outcome [2] | Potency [3] | Potency [4] | Potency [5] | Potency [6] | Potency [7] | outcome [8] | Potency [9] | Potency [10] | Potency [11] | Potency [12] | Potency [14] | Potency [13]

Cc1cccc(C)c1NC(=O)c1cc(S(N)(=O)=O)c(Cl)cc1O
inactive: Potency [1] | outcome [2] | Potency [3] | Potency [4] | Potency [5] | Potency [6] | Potency [7] | outcome [8] | Potency [9] | Potency [10] | Potency [11] | Potency [12] | Potency [13]

O=C1OC(=O)c2c(Br)c(Br)c(Br)c(Br)c21
inactive: Potency [1] | outcome [2] | Potency [3] | Potency [4] | Potency [5] | Potency [6] | Potency [7] | outcome [8] | Potency [9] | Potency [10] | Potency [11] | Potency [12] | Potency [14] | Potency [13]

Nc1ccn([C@H]2CS[C@@H](CO)O2)c(=O)n1
inactive: outcome [2] | Potency [3] | Potency [4] | Potency [5] | Potency [6] | Potency [7] | outcome [8] | Potency [9] | Potency [10] | Potency [11] | Potency [12] | Potency [14] | Potency [13]

CCCCCCCCCCCCCOC(=O)CCSCCC(=O)OCCCCCCCCCCCCC
inactive: Potency [1] | outcome [2] | Potency [3] | Potency [4] | activity, negative = cytotoxicity [5] 0.433% [at 19 µM] | activity change, negative = inhibition [6] -3.96% [at 19 µM] | viability change, negative = cytotoxic [7] -10.6% [at 15.8 µM] | activation [8] -14.2% [at 15.8 µM] | activation [9] 4.41% [at 15.8 µM] | activity change, negative = cytotoxicity [10] 10.7% [at 15.8 µM] | activity change, negative = cytotoxicity [11] 3.2% [at 19 µM] | Potency [14] | viability change, negative = cytotoxic [13] -0.449% [at 19 µM]

O=C1[C@@H]2[C@H]3CC[C@H](C3)[C@@H]2C(=O)N1CCCCN1CCN(c2ncccn2)CC1
inactive: outcome [2] | Potency [3] | Potency [4] | Potency [5] | Potency [6] | Potency [7] | outcome [8] | Potency [9] | Potency [10] | Potency [11] | Potency [14] | Potency [13]

CCc1ccc(C)cc1
inactive: Potency [1] | outcome [2] | Potency [3] | Potency [4] | Potency [5] | Potency [6] | Potency [7] | outcome [8] | Potency [9] | Potency [10] | Potency [11] | Potency [12] | Potency [14] | Potency [13]
